An excerpt weighted towards active compounds, which were near 6.8% of everything screened.
Pf Dd2 inh = P. falciparum Dd2 growth inhibition | SYBR Green, 72 h; active compounds read low | activity change, % at 10 µM | 2.3% of 94,000 active | AID 1159554; in the data active means activity change below about -80%
T cruzi growth = inhibitors of T. cruzi proliferation; inhibition, % at 8.34 µM; 5.9% of 77,000 active; T. cruzi beta-gal in NIH3T3, GalScreen luminescence, 90 h;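 active means mean inhibition above about 93%, with at least 55% of replicates each passing it, limit read from the data, passing the limit was not always enough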
C diff HTS = C. difficile growth inhibition. Clostridium difficile clinical isolate growth, OD600, 24 h; active compounds read low. growth activity, negative = inhibition, % at 16 µg/mL (by protocol). 0.25% of 86,000 active. AID 1259249;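 active means mean growth activity at or below -80% and every replicate also at or below -80%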;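 further: 0% = DMSO wells and -100% = levofloxacin 16 µg/mL wells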
Active calls of the source: *; . = no result shown; ! = not active in a repeat.

SMILES	Pf Dd2 inh	T cruzi growth	C diff HTS
COc1ccc2c3c([nH]c2c1)[C@H](CO)N(C(=O)Nc1ccc(F)cc1)CC31CCN(C(=O)Cc2ccncc2)CC1	-83.5*	.	-1.1
C[C@@H]1CN([C@H](C)CO)C(=O)CCCn2cc(nn2)CO[C@H]1CN(C)C(=O)Nc1ccccc1	-8.1	26.3	1.0
COc1ccc(S(=O)(=O)Nc2ccc3c(c2)C(=O)N([C@@H](C)CO)C[C@H](C)[C@H](CN(C)C(=O)Nc2ccc(C(F)(F)F)cc2)OCCCC[C@@H](C)O3)cc1	-84.5*	59.5	10.6
CC(C)NC(=O)Nc1cccc2c1O[C@H](CN(C)C(=O)Nc1ccc3c(c1)OCO3)[C@@H](C)CN([C@@H](C)CO)C2=O	15.5	10.3	.
COc1cccc(S(=O)(=O)N(C)C[C@H]2Oc3ncc(-c4cccc(C(=O)N(C)C)c4)cc3C(=O)N([C@H](C)CO)C[C@@H]2C)c1	-83.7*	14.4	-7.3
C[C@@H]1CN([C@H](C)CO)C(=O)c2cc(NC(=O)Nc3ccccc3)ccc2O[C@@H](C)CCCCO[C@@H]1CN(C)Cc1ccc(Cl)c(Cl)c1	-85.1*	70.0	10.0
FC(F)(F)c1cccc(CN2[C@@H]3CNC[C@H]2[C@@H]3c2ccc(-c3cccnc3)cc2)c1	-84.2*	.	11.0
O=C(C[C@@H]1C[C@H]2c3cc(NC(=O)Nc4ccccc4)ccc3O[C@H]2[C@@H](CO)O1)NC1CCCC1	5.0	29.3	2.2
C[C@@H](NC(=O)C[C@H]1C[C@H]2c3cc(NC(=O)c4cccnc4)ccc3O[C@H]2[C@@H](CO)O1)c1ccccc1	5.0	52.6	.
COc1ccc(S(=O)(=O)Nc2ccc3c(c2)C(=O)N([C@@H](C)CO)C[C@H](C)[C@H](CN(C)Cc2ccc(Cl)c(Cl)c2)O3)cc1	1.6	114.1	14.0
CO[C@H]1CC[C@@H]2CCN(C)C(=O)[C@H](C)[C@H](OC)CN(C)C(=O)c3cccc(C#N)c3OC[C@H]1O2	35.5	-21.7	.
O=C(Cc1ccccn1)N1CC(=O)N2[C@@H](CO)[C@@H](c3ccc(-c4ccccc4)cc3)[C@@H]2C1	-46.5	.	-5.6
C[C@H](CO)N1C[C@H](C)[C@H](CN(C)C(=O)NC2CCCC2)Oc2ncc(-c3cccc(F)c3)cc2C1=O	-44.9	-49.3	-0.5
C[C@H](CO)N1C[C@H](C)[C@@H](CN(C)Cc2ccccc2)Oc2ncc(C#Cc3ccccn3)cc2C1=O	-30.3	94.7	-3.5
CCC(=O)N1CCC2(CC1)CN(C(=O)Nc1ccccc1F)[C@H](CO)c1[nH]c3cc(OC)ccc3c12	36.6	.	.
COC(=O)[C@@H]1[C@@H](CO)[C@@H]2Cn3c(ccc(-c4ccccc4OC)c3=O)[C@@H]2N1CC1CCCCC1	-48.4	.	-1.4
Cc1ccccc1-c1ccccc1[C@H]1[C@@H](C#N)N(C(=O)c2ccccc2)[C@@H]1CO	-92.9*	.	4.0
CO[C@@H]1CN(C)C(=O)c2ccc(NC(C)=O)cc2OC[C@H](C)N(C(=O)C2CCC2)C[C@@H]1C	7.5	-32.4	1.0
COC(=O)C[C@H]1CC[C@@H]2[C@@H](COc3ccc(NC(=O)C4CCOCC4)cc3C(=O)N2C)O1	6.7	3.5	-4.4
CCS(=O)(=O)Nc1ccc2c(c1)C(=O)N(C)[C@H]1CC[C@H](CC(=O)NCCOC)O[C@H]1CO2	.	14.7	13.5
CCCNC(=O)Nc1ccc2c(c1)OC[C@@H](C)N(CC1CCCC1)C[C@@H](C)[C@@H](OC)CN(C)C2=O	-10.8	-4.5	-0.1
Cc1noc(C)c1NC(=O)Nc1ccc2c(c1)C(=O)N([C@H](C)CO)C[C@@H](C)[C@@H](CN(C)S(C)(=O)=O)O2	-91.6*	94.3	.
COc1ccc(NC(=O)Nc2ccc3c(c2)C(=O)N([C@H](C)CO)C[C@H](C)[C@H](CN(C)CC2CCCCC2)OCCCC[C@@H](C)O3)cc1	-62.4	67.5	-1.2
Cc1ccc(-c2ccc3c(c2)O[C@@H](CN(C)C(=O)Nc2ccccc2)[C@H](C)CN([C@@H](C)CO)S3(=O)=O)cc1	-49.4	.	-3.2
C[C@@H]1CN([C@H](C)CO)C(=O)Cc2cc(NC(=O)Nc3ccc(F)cc3)ccc2O[C@@H]1CN(C)CC1CCCCC1	-33.1	68.6	4.4
SMILES	Pf Dd2 inh	T cruzi growth	C diff HTS
O=C(Nc1ccccc1)N1CCCCN2[C@@H](CO)[C@H](c3ccc(Br)cc3)[C@@H]2C1	-26.8	35.7	27.6
C[C@@H]1CCCCO[C@H](CN(C)CC2CC2)[C@H](C)CN([C@@H](C)CO)C(=O)c2cc(NC(=O)Nc3cccc4ccccc34)ccc2O1	-79.7	81.1	3.9
Cc1noc(C)c1NC(=O)N(C)C[C@H]1OCCCC[C@@H](C)Oc2ccc(NC(=O)c3ccccc3)cc2C(=O)N([C@H](C)CO)C[C@H]1C	13.9	18.8	.
COc1ccc(C#Cc2ccc([C@@H]3[C@H]4CN(Cc5ccncc5)CCCCN4[C@H]3CO)cc2)cc1	-30.0	9.8	-3.5
C[C@H](CO)N1C[C@H](C)[C@@H](CN(C)C(=O)Nc2ccc(C(F)(F)F)cc2)Oc2c(NC(=O)c3ccc(-c4nccs4)cc3)cccc2C1=O	11.7	71.5	.
C[C@H](CO)N1C[C@H](C)[C@H](CN(C)CC2CC2)Oc2c(NC(=O)C3CCOCC3)cccc2C1=O	15.8	-11.4	3.5
CN(C)CC(=O)Nc1ccc2c(c1)[C@@H]1C[C@@H](CC(=O)NCc3ccncc3)O[C@H](CO)[C@@H]1O2	7.5	-38.8	0.0
O=C(N[C@H]1C=C[C@H](CC(=O)N2CCCCC2)O[C@H]1CO)c1ccccn1	9.4	4.6	.
COc1ccc(C#Cc2cnc3c(c2)C(=O)N([C@H](C)CO)C[C@H](C)[C@H](CN(C)S(=O)(=O)c2cccs2)O3)cc1OC	-84.5*!	76.9	.
C[C@H](CO)N1C[C@H](C)[C@@H](CN(C)CC2CCCCC2)Oc2c(NC(=O)c3ccc(-c4nccs4)cc3)cccc2C1=O	-52.3	59.7	2.5
C[C@@H]1CN([C@H](C)CO)C(=O)c2cc(NC(=O)C3CCCCC3)ccc2O[C@@H](C)CCCCO[C@@H]1CN(C)S(=O)(=O)c1ccc(F)cc1	-82.4*	79.3	-4.2
O=C(Nc1cc(F)ccc1F)N[C@@H]1CC[C@H](CCn2cc(C3CC3)nn2)O[C@H]1CO	-32.3	-39.6	.
C[C@@H]1CCCCO[C@H](CN(C)C(=O)Nc2ccc3c(c2)OCO3)[C@@H](C)CN([C@@H](C)CO)C(=O)c2cc(NC(=O)C3CCCCC3)ccc2O1	-63.8	47.4	-0.5
C[C@H](CO)N1C[C@H](C)[C@@H](CN(C)CC2CCCCC2)OCCCC[C@H](C)Oc2ccc(NC(=O)Nc3cccc4ccccc34)cc2C1=O	-62.6	119.3	7.4
CC(C)NC(=O)Nc1cccc2c1O[C@H](CN(C)C(=O)Nc1ccc(C(F)(F)F)cc1)[C@@H](C)CN([C@H](C)CO)C2=O	-0.3	26.6	15.5
Cc1noc(C)c1S(=O)(=O)Nc1ccc2c(c1)C(=O)N([C@H](C)CO)C[C@@H](C)[C@@H](CN(C)C(=O)Nc1cccc3ccccc13)OCCCC[C@@H](C)O2	-88.1*	82.9	4.8
C[C@@H]1CN([C@H](C)CO)C(=O)c2cccc(NC(=O)C3CCOCC3)c2O[C@@H]1CN(C)Cc1ccc(C(=O)Nc2ccccc2N)cc1	2.6	80.7	4.6
COc1ccc(-c2ccccc2[C@H]2[C@@H](CO)N(C(=O)C3CCOCC3)[C@H]2C#N)cc1	-86.8*	.	-5.0
C[C@@H]1CN([C@@H](C)CO)C(=O)c2cc(NC(=O)C3CCCCC3)ccc2O[C@@H](C)CCCCO[C@@H]1CN(C)C(=O)Nc1ccc2c(c1)OCO2	-82.9*	43.9	-0.1
C[C@@H]1CN([C@@H](C)CO)C(=O)c2cc(NC(=O)C3CCCCC3)ccc2O[C@@H](C)CCCCO[C@@H]1CN(C)S(=O)(=O)c1ccc(F)cc1	-81.8*	36.3	-1.4
